Measured values: PubChem BioAssay
Activity calls are given as the source filed them. Unless noted, the rule behind the calls is not given here.

Experiments:
[1] = HepG2 liver cancer cell viability effects, profiling panel, resazurin fluorescence, 24 h, PK04 Diversity Set (AID 1172); settings: higher = more signal
[2] = basal S. cerevisiae growth modulation, no modifier, primary screen, OD600, strain BY4716, 24 h, basal condition (AID 1173); settings: OD600, 24 h, higher = more signal, called active from +8 up or from −8 down
[3] = MM1S myeloma cell viability, profiling panel, resazurin fluorescence, basal, 24 h, PK04 Diversity Set (AID 1174); settings: higher = more signal, called active from +8 up or from −8 down;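 note: MM1S multiple myeloma cell line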
[4] = target: Dihydroorotate dehydrogenase (quinone), mitochondrial (Plasmodium falciparum (isolate 3D7)) (UniProt Q08210); assay: PfDHODH enzyme inhibitors, primary screen, biochemical, C-terminal His tag, absorbance 600 nm (AID 1175); settings: DCIP absorbance 600 nm, higher = more signal, called active from +8 up or from −8 down;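 note: recombinant parasite enzyme with a five histidine tag at its C terminus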
Sequence of Dihydroorotate dehydrogenase (quinone), mitochondrial (Plasmodium falciparum (isolate 3D7)) (Q08210 whole entry, looked up): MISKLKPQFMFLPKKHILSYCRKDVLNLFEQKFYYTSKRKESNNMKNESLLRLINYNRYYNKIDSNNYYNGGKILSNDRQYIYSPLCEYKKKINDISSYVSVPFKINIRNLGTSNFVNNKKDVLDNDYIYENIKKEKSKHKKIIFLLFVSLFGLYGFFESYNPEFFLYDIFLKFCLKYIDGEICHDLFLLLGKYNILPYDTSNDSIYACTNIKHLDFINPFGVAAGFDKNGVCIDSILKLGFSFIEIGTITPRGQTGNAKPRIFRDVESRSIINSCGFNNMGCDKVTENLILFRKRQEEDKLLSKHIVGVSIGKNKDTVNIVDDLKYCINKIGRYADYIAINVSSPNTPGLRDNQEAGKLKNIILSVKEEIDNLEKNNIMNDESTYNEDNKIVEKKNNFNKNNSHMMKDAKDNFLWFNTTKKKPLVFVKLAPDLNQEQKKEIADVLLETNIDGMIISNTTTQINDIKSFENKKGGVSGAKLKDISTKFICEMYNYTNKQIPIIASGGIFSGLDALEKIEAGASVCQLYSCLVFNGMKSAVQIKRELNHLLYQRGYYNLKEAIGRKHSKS

[5] = P. aeruginosa biofilm formation inhibitors, primary screen, strain PAO1, LB-PBS medium, absorbance 600 nm (AID 1176); settings: P. aeruginosa PAO1 growth/biofilm, A600, 12 h; higher = more signal
[6] = S. cerevisiae RM11-1a growth modifiers, primary screen, strain RM11-1a, OD600, basal, 24 h (AID 1177); settings: OD600, 24 h, higher = more signal, called active from +8 up or from −8 down;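 note: cultures grown under basal conditions with no added stressor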
[7] = E. coli acrAB mutant growth effects, primary screen, E. coli filamentation inducers, strain DRC39, OD650, 24 h (AID 1178); settings: higher = more signal, called active from +8 up or from −8 down;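 note: growth measured as culture turbidity by optical density at 650 nm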
[8] = E. coli acrAB mutant growth effects, primary screen, E. coli filamentation inducers, strain DRC39, OD650, 48 h (AID 1179);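 note: screen aims at cell division blockers that make cells filament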; settings: E. coli DRC39 delta-acrAB growth, higher = more signal, called active from +8 up or from −8 down
[9] = RPMI8226 myeloma cell viability, profiling panel, resazurin fluorescence, basal, 24 h, PK04 Diversity Set (AID 1180); settings: higher = more signal;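 note: RPMI8826 multiple myeloma cell line at 5000 cells per well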
[10] = target: E3 ubiquitin-protein ligase XIAP (Homo sapiens) (UniProt P98170); assay: XIAP binders, primary screen, biophysical, small-molecule microarray, fluorescence 635 nm (AID 1181); settings: small-molecule microarray binding, higher = more signal;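 note: score merges 667 nm emission and signal to noise over triplicate slides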
Sequence of E3 ubiquitin-protein ligase XIAP (Homo sapiens) (P98170 whole entry, looked up): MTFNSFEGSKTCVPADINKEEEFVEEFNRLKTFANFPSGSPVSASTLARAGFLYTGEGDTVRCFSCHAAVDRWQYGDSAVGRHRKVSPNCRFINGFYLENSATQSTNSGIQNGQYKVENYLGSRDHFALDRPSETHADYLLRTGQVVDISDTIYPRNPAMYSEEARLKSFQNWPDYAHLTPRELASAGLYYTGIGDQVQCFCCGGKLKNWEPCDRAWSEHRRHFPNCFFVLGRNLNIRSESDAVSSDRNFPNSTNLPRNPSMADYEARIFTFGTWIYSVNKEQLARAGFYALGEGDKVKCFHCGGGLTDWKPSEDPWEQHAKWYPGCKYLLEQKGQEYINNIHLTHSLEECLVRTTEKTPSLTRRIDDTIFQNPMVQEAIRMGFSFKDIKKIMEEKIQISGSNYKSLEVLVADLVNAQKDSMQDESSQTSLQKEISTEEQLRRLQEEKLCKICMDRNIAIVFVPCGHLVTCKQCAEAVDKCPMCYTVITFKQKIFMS

[11] = tested on: XIP peptide (Xip251-270) binding; assay: small-molecule binders of XIP peptide, primary screen, biochemical, small-molecule microarray, fluorescence 635/667 nm, 0.1 µg/mL protein (AID 1182); settings: fluorescent protein binding, 635 nm, higher = more signal, called active from +8 up or from −8 down
XIP peptide (Xip251-270) = assay: small-molecule binders of XIP peptide, primary screen, biochemical, small-molecule microarray, fluorescence 635/667 nm, 0.5 µg/mL protein (AID 1183); settings: small-molecule microarray binding, fluorescence 635 nm; higher = more signal
[12] = Plasmodium falciparum growth inhibition, primary screen, strain 3D7, DAPI fluorescence, 100 nL (AID 1184);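 note: parasites grown inside human red blood cells in medium with human serum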; settings: P. falciparum 3D7 growth, 3 d, higher = more signal
[13] = target: Homeobox protein Hox-A13 (Mus musculus) (UniProt Q62424); assay: inhibitors of HoxA13-DNA binding, primary screen, biochemical, fluorescence polarization, labeled oligonucleotide (AID 1185); settings: 15 min, higher = more signal, called active from +8 up or from −8 down
Sequence of Homeobox protein Hox-A13 (Mus musculus) (Q62424 whole entry, looked up): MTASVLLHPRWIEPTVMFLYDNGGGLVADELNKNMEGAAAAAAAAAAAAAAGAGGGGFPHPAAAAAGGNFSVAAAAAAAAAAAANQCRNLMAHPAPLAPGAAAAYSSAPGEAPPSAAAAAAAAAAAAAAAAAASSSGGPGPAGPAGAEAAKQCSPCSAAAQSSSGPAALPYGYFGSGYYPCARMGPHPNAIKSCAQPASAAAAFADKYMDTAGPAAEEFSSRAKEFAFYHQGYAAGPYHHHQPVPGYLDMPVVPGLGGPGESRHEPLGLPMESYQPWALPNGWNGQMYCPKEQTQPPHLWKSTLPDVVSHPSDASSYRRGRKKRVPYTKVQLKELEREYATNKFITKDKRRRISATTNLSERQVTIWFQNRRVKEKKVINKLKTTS

[14] = inhibitors of hydroxyurea-induced Chk1 phosphorylation, primary screen, imaging, HeLa, phospho-Chk1 antibody, percent positive cells (AID 1186); settings: hydroxyurea-induced phospho-Chk1 immunofluorescence imaging, higher = more signal
[15] = inhibitors of hydroxyurea-induced Chk1 phosphorylation, primary screen, imaging, HeLa, phospho-Chk1 nuclear intensity (AID 1187); settings: hydroxyurea-induced phospho-Chk1 immunofluorescence imaging, higher = more signal

Compound | z-score [1] | z-score [2] | z-score [3] | composite z-score [4] | z-score [5] | z-score [6] | z-score [7] | z-score [8] | z-score [9] | composite z-score [10] | composite z-score [11] | composite z-score (XIP peptide (Xip251-270)) | z-score [12] | z-score [13] | z-score [14] | z-score [15]
C=CCOC(=O)[C@H]1[C@@H]2C(=O)O[C@@H](c3ccccc3)[C@@H](c3ccccc3)N2[C@@H](c2ccc(OCCOC(=O)[C@H]3C[C@H]4C(=O)N5CCC[C@H]5C(=O)N4[C@H]3c3ccc(O)cc3)cc2)[C@]12C(=O)Nc1ccc(I)cc12 | -0.495 | -1.03 (inactive) | -0.941 (inactive) | -1.73 (inactive) | 2.43 (inactive) | -0.632 (inactive) | -0.651 (inactive) | -1.05 (inactive) | -0.215 | 2.8 | 2.85 (inactive) | 0.84 | -1.28 | 0.622 (inactive) | -0.187 (inactive) | 0.366 (inactive)
O=C1O[C@H](c2ccccc2)[C@H](c2ccccc2)N2[C@H]1[C@@H](C(=O)O)[C@]1(C(=O)Nc3ccc(C#CC4=CCCCC4)cc31)[C@H]2c1ccccc1OCCO | -1.19 | -1.17 (inactive) | -5.12 (inactive) | -6.35 (inactive) | 2.36 (inactive) | 1.73 (inactive) | -0.0532 (inactive) | 0.0958 (inactive) | -6.63 | -0.102 | 0.746 (inactive) | 0.745 | -1.86 | -2.65 (inactive) | 0.144 (inactive) | -0.0653 (inactive)
CCOC(=O)C=Cc1cc([N+](=O)[O-])ccc1O | -0.495 | -4.86 (inactive) | -0.912 (inactive) | -4.74 (inactive) | -0.501 (inactive) | 0.11 (inactive) | -0.238 (inactive) | -1.13 (inactive) | -0.688 | 0.193 | -0.0238 (inactive) | -0.466 | -1.14 | 0.98 (inactive) | -0.818 (inactive) | -1.46 (inactive)
COC(=O)[C@@]1(Cc2ccc(F)cc2)[C@H]2c3cc(C(=O)N4CCCC4)n(Cc4ccc(C)o4)c3C[C@H]2CN1C(=O)c1ccccc1 | -0.814 | 0.707 (inactive) | -6.17 (inactive) | -1.04 (inactive) | -0.595 (inactive) | 0.544 (inactive) | -0.201 (inactive) | 0.548 (inactive) | -5.35 | 0.0623 | 0.205 (inactive) | 0.705 | -1.14 | -4.22 (inactive) | -0.289 (inactive) | -0.163 (inactive)
CCCCCN1CC=CC23O[C@@H]4/C=C\CCCOC(=O)C4[C@H]2C(=O)N(CCCO)[C@@H]3C1=O (some centres undefined) | 1.15 | -1.26 (inactive) | 1.21 (inactive) | -1.37 (inactive) | 0.661 (inactive) | -1.32 (inactive) | 0.581 (inactive) | 0.025 (inactive) | 1.72 | 0.239 | 1.75 (inactive) | 0.772 | -0.332 | -5.09 (inactive) | -0.297 (inactive) | -0.426 (inactive)
O=C1OCCC=C[C@H]2OC34C=CCN(CCN5CCOCC5)C(=O)[C@H]3N(CCCCCCO)C(=O)[C@@H]4C12 (some centres undefined) | 0.24 | 0.039 (inactive) | -0.0328 (inactive) | 0.369 (inactive) | -0.373 (inactive) | 0.626 (inactive) | 1.14 (inactive) | 1.43 (inactive) | 0.22 | 0.464 | 0.995 (inactive) | 0.091 | -0.0217 | -5.15 (inactive) | -0.334 (inactive) | -0.109 (inactive)
COc1ccc([Si](C)(C)[C@H]2[C@H](CCn3cc([C@H](O)c4ccccc4)nn3)O[C@@]3(C(=O)N(Cc4cccc(N5CCOC5=O)c4)c4ccccc43)[C@@H]2C)cc1 | -0.332 | 0.548 (inactive) | -1.59 (inactive) | -0.351 (inactive) | 1.43 (inactive) | 1.18 (inactive) | 0.196 (inactive) | 0.0133 (inactive) | -0.754 | -0.117 | -0.44 (inactive) | 0.548 | -1.54 | -3.83 (inactive) | -0.056 (inactive) | 0.324 (inactive)
CCCCCC1=C2CNC(CCC)(C(=O)OC)C=C2C(C)C1=O (centres undefined) | -1.08 | 0.381 (inactive) | -1.34 (inactive) | -1.62 (inactive) | 0.796 (inactive) | 0.891 (inactive) | 0.0107 (inactive) | 0.56 (inactive) | -0.888 | 0.347 | 0.455 (inactive) | -0.0874 | -0.175 | -6.92 (inactive) | 0.138 (inactive) | 0.466 (inactive)
O=C1C2C=CC(C(O)c3ccc(F)cc3)N(Nc3ccccc3F)C2C(=O)N1c1ccccc1 (centres undefined) | -0.395 | -1.9 (inactive) | -0.63 (inactive) | 0.306 (inactive) | 0.599 (inactive) | 0.0815 (inactive) | -0.554 (inactive) | -0.184 (inactive) | -0.292 | 0.0029 | 1.27 (inactive) | 0.252 | 0.712 | -3.25 (inactive) | 0.186 (inactive) | 0.154 (inactive)
COCCOC(=O)N1C(=O)[C@@]2(c3cc(C#Cc4ccc(OC)cc4)ccc31)[C@H](C(=O)N1CCCCCCC1)[C@H]1C(=O)O[C@H](c3ccccc3)[C@H](c3ccccc3)N1[C@@H]2c1ccc(OCCO)cc1 | 0.73 | 0.777 (inactive) | 1.15 (inactive) | -1.37 (inactive) | 3.3 (inactive) | 0.262 (inactive) | 1.11 (inactive) | 2.25 (inactive) | 0.425 | 0.47 | 2.79 (inactive) | 0.635 | -2 | -15.8 (active) | -0.442 (inactive) | -0.617 (inactive)
COc1ccc(C(=O)Nc2ccc(CN3C(=O)[C@@]4(O[C@@H](CCn5cc([C@H](O)c6ccccc6)nn5)[C@H]([Si](C)(C)c5ccc(OC)cc5)[C@H]4C)c4ccccc43)cc2)cc1 | -1.44 | -0.91 (inactive) | -3.18 (inactive) | -0.441 (inactive) | 1.04 (inactive) | 1.57 (inactive) | 0.245 (inactive) | 0.195 (inactive) | -3.11 | -0.16 | 0.0679 (inactive) | 0.216 | -2.3 | 0.568 (inactive) | -0.0665 (inactive) | -0.348 (inactive)
COc1cc2c(cc1O)C(C1CC1)N(Cc1cc3c(cc1Br)OCO3)CC2 (centres undefined) | -1.94 | -2.67 (inactive) | -3.63 (inactive) | -1.55 (inactive) | 0.571 (inactive) | 0.698 (inactive) | -1.2 (inactive) | -1.71 (inactive) | -3.52 | 0.0761 | 0.411 (inactive) | 0.479 | -2.44 | -5.54 (inactive) | -0.174 (inactive) | 0.285 (inactive)
CCCC#C[Si](O[C@H](CC)c1cn([C@H](CO)Cc2ccccc2)nn1)(C(C)C)C(C)C | 0.442 | -12.8 (active) | 0.11 (inactive) | 0.225 (inactive) | 0.0885 (inactive) | 0.852 (inactive) | -0.281 (inactive) | -0.154 (inactive) | 0.114 | -0.121 | 0.149 (inactive) | 0.405 | 0.129 | -0.713 (inactive) | 0.112 (inactive) | -0.311 (inactive)
C[N+](C)(C)CCCC[C@@H]1NC(=O)[C@@H]2C[C@H](C(=O)NCCCCCN)[C@H](c3cccc(OCCO)c3)N2C1=O | -0.85 | -0.749 (inactive) | -1.23 (inactive) | -0.76 (inactive) | 0.131 (inactive) | 0.527 (inactive) | 0.0148 (inactive) | 0.597 (inactive) | 0.0758 | 0.191 | -0.442 (inactive) | 0.572 | 0.137 | -3.6 (inactive) | -0.86 (inactive) | -0.231 (inactive)
C=CC[C@@]1(C(N)=O)N=C(c2ccc(OCCCO)cc2)O[C@@H]1c1ccccc1CN=[N+]=[N-] | 0.165 | -0.935 (inactive) | 0.348 (inactive) | -0.0357 (inactive) | 0.426 (inactive) | -0.742 (inactive) | 0.793 (inactive) | -0.597 (inactive) | 0.093 | -0.201 | 1.06 (inactive) | 0.843 | -1.7 | -3.93 (inactive) | 0.586 (inactive) | 1.16 (inactive)
C#CCN(Cc1ccccc1Br)C(/C=C/c1ccccc1)CO (centres undefined) | -0.54 | -6.66 (inactive) | 0.862 (inactive) | 0.34 (inactive) | -0.365 (inactive) | -1.26 (inactive) | 1.1 (inactive) | -0.494 (inactive) | -0.166 | 0.147 | 1.09 (inactive) | -0.318 | -1.02 | -6.39 (inactive) | -0.348 (inactive) | -0.323 (inactive)
CC(C)OC(=O)C=C1C[C@@H](c2ccccc2C(F)(F)F)O[C@@H](c2ccccc2C(F)(F)F)O1 | -0.111 | 0.0349 (inactive) | 0.493 (inactive) | -1.12 (inactive) | -0.212 (inactive) | 0.123 (inactive) | -1.23 (inactive) | 0.217 (inactive) | -0.818 | 0.193 | -0.245 (inactive) | -0.277 | -1.82 | 0.189 (inactive) | -0.319 (inactive) | -0.595 (inactive)
OC([C@@H]1CC(c2ccccc2)=NO1)[C@H]1CC(c2ccccc2)=NO1 (some centres undefined) | 0.447 | -1.39 (inactive) | 0.129 (inactive) | -0.543 (inactive) | -0.0704 (inactive) | 1.16 (inactive) | 2.32 (inactive) | 1.16 (inactive) | 0.236 | -0.159 | 0.267 (inactive) | -0.444 | 0.557 | -0.163 (inactive) | -0.801 (inactive) | -1.25 (inactive)
COC(=O)[C@@]1(Cc2ccccc2)[C@H]2c3cc(C(=O)N4CCCC4)n(Cc4nc5ccccc5[nH]4)c3C[C@H]2CN1C(=O)c1ccccc1 | -0.415 | 1.22 (inactive) | -1.66 (inactive) | 0.374 (inactive) | 0.687 (inactive) | 0.759 (inactive) | -0.538 (inactive) | -1.1 (inactive) | -1.3 | 0.119 | 1.33 (inactive) | 0.213 | -1.65 | -3.97 (inactive) | -1.01 (inactive) | -0.881 (inactive)
